Reference: PubChem BioAssay (NCI)
About 83,000 compounds went through this panel and 20% of them were active in at least one assay; those are over-represented in the sample as a whole.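 Plates (96-well) were seeded with cells, treated with compound at one concentration, and incubated for 48 hours before percent growth was determined.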 Unmarked numbers belong to inactive results. Active and inactive are the calls of the source. Rule for the calls: active = growth percent below 10; inactive = the rest.

tested on: HL-60(TB) leukemia; test: NCI-60 one-dose screen, 48 h (100 = growth as untreated, 0 = no growth, -100 = all killed); settings: 10 µM unless noted

| SMILES | growth |
| --- | --- |
| O=S1(=O)CCN(Cc2ccccc2)CC1 | 108% |
| CN(C)c1ccc(/C=C(\C#N)c2cc3ccccc3n2C)cc1 | 2.69% (active) |
| NC(N)=N/N=C\c1ccc(OCc2ccccc2)cc1 | 43.1% |
| CC(C)CC(NC(=O)CN(Cc1ccccc1)S(C)(=O)=O)C(=O)O (stereo not given) | 94.8% |
| CN(C)CCC(=O)c1c[nH]c2ccccc12 | 96.5% |
| c1ccc(CO[C@H]2CO[C@H]3[C@@H]2OC[C@@H]3Oc2ccc(Nc3ncnc4ccsc34)cc2)cc1 | 75.7% |
| CC/C=C/[C@@H]1C=C[C@@H]2CCC[C@H]2[C@@H]1CC[C@H](O)[C@H](C)N | -61.6% (active) |
| O=C(Cc1ccc(/C=C/C(=O)c2ncc[nH]2)cc1)Nc1ccc(F)cc1 | -17.3% (active) |
| COc1cc2c(cc1OCCCOC1=C=C=C(c3ccc4c(c3)c3cc(-c5ccc(OCCCOc6cc7c(cc6OC)C(=O)N6CCC[C@H]6C=N7)cc5)ccc3n4S(=O)(=O)c3ccc(C)cc3)C=C1)N=C[C@@H]1CCCN1C2=O | 10.5% |
| COc1c(C)c2c(c(O)c1C/C=C(\C)CCC(=O)O)C(=O)OC2 | 45.6% |
| O=c1cc2oc3cc(O)c(O)cc3c(-c3ccccc3O)c-2cc1O | 103% |
| CCCCOc1nc2c(C)cccc2cc1-c1cc(-c2ccc(Cl)cc2)nc(-c2ccc(Cl)cc2)c1 | 98.8% |
| CCN1CCN(c2ccc(Nc3ncc4ccc5ncn(C(C)C)c5c4n3)nc2)CC1 | -36.3% (active) |
| N#Cc1ccc(NC(=O)Nc2ccc(Cc3ccc(NC(=O)Nc4ccc(C#N)cc4)cc3)cc2)cc1 | 22.4% |
| COc1ccc(-n2cc(-c3cc(OC)c(OC)c(OC)c3)n(C(C)=O)c2=O)cc1 | 126% |
| COc1ccc(C2(O)CCCCC2)cc1 | 95.6% |
| N#Cc1c2cccnc2c2nnc3cc(Cl)c(Cl)cc3n12 | 23.3% |
| CCCCCCCCCCCC(c1ccccc1)[N+](C)(C)C (stereo not given) | -30.5% (active) |
| O=S(=O)(Nc1ccsc1-c1nc(-c2ccccc2)no1)c1cc(Cl)cc(Cl)c1 | 119% |
| CC(C)(C)C(=O)OCOP(=O)(OCOC(=O)C(C)(C)C)C1CC(O)N(O)C1=O (stereo not given) | 13.1% |

| SMILES | growth |
| --- | --- |
| COc1cc2nccc(Oc3ccc(NC(=O)Nc4cc(C)on4)c(Cl)c3)c2cc1OC | 9.48% (active) |
| Cc1cc(Nc2cccc(F)c2)nc(NCc2ccccc2)n1 | 24.1% |
| C[C@]12C[C@@H](c3ccoc3)OC(=O)[C@@H]1CC[C@]1(C)[C@@H]2CC[C@@H](O)[C@]1(C)O | 9.31% (active) |
| COc1ccc(Cc2cnc(NC(=O)c3cc(C)oc3C)s2)cc1 | -9.34% (active) |
| Oc1ccc(Cl)cc1-c1cc(-c2ccc(F)cc2)n[nH]1 | 74.9% |
| Cc1ccc(NSc2ccccc2[N+](=O)[O-])cc1 | -6.97% (active) |
| COc1ccc(-c2nc(SCCC(C)C)nc(N/N=C(/C)c3ccc(N)cc3)c2C#N)cc1 | 83.8% |
| COc1ccc(Nc2ncccc2C(=O)NCc2cn(Cc3cc(OC)cc(OC)c3)nn2)cc1 | 91.6% |
| CC(=O)c1c(C)[nH]c(-c2nc3ccc(N4CCN(C)CC4)cc3[nH]2)c1-c1ccc(OCC2CCOCC2)cc1 | -12.9% (active) |
| O=C(Nc1ccc(-n2ccc3c(NC(=O)c4ccccc4)ncnc32)cc1)Nc1ccc(Cl)c(Cl)c1 | 62.1% |
| O=C1C=CN2C(=O)CC=CC2[C@@H]1O (stereo not given in full) | 98.1% |
| COc1ccc(C)cc1OC | 94.3% |
| S=C(S)OCN1CCOCC1 | 106% |
| COc1ccc(/C=C(\C#N)c2cc3ccccc3[nH]2)cc1 | 14.8% |
| CCOc1cccc(-c2nc(N)nc(Nc3ccccc3SSc3ccccc3Nc3nc(N)nc(-c4cccc(OCC)c4)n3)n2)c1 | 8.5% (active) |
| Cc1ccc(S(=O)(=O)Nc2ccc(-c3cc(-c4cccc(F)c4)c(C#N)c(=O)[nH]3)cc2)cc1 | 87% |
| CO[C@]12C=C/C(=C(/C(=O)OCc3cccnc3)C(=O)CCCCCCCC[C@]3(OC)C=C/C(=C(/C(=O)OCc4cccnc4)C(=O)CCCCCCCC1)O3)O2 | -29.3% (active) |
| Oc1ccc(C2OCCO2)c2cccnc12 | 15.8% |
| C=C1C(=O)O[C@H]2[C@H]1CC/C(Cn1cc(-c3ccccc3C(F)(F)F)nn1)=C\CC[C@@]1(C)O[C@@H]21 | -13.3% (active) |
| CCCCCCn1c(-c2ccc(C(=O)O/N=C(\N)c3ccc(OC)cc3)cc2)nc(-c2ccccc2)c1-c1ccccc1 | -58% (active) |
